The nature of test [1]: A549 cell viability effects, profiling panel, calcein-AM fluorescence, 48 h, basal (AID 1162). The conditions noted are these: higher = more signal.
The nature of test [2]: adipocyte viability effects, profiling panel, cell-based, 3T3-L1 adipocytes, calcein-AM fluorescence, 48 h, basal (AID 1163). Particulars: 3T3-L1 adipocytes viability, higher = more signal.
A short description of test [3]: HepG2 cell viability effects, profiling panel, calcein-AM fluorescence, 48 h, basal (AID 1164). Particulars: higher = more signal.
A short description of test [4]: MM1S cell viability effects, profiling panel, calcein-AM fluorescence, 48 h, basal (AID 1165).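 Note: viability of MM1S multiple myeloma cells under basal unstimulated conditions.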 Particulars: higher = more signal.
Test [5] in a line: basal RPMI8226 viability, no added stimulus, profiling panel, cell-based, calcein-AM fluorescence, 48 h, PK04 Diversity Set (AID 1166).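 Note: cells grown under basal conditions without added stimulus.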 Particulars: RPMI8226 myeloma viability, higher = more signal.
A short description of test [6]: basal HepG2 mitochondrial membrane potential changes, profiling panel, cell-based, JC-1 fluorescence, 24 h, 100 nL compound (AID 1167). Particulars: higher = more signal.
Test [7] in a line: basal 3T3-L1 adipocyte mitochondrial potential changes, profiling panel, cell-based, JC-1 fluorescence, 3T3-L1 adipocytes, 24 h, 100 nL compound (AID 1168). The conditions noted are these: JC-1 mitochondrial fluorescence, higher = more signal, called active from +8 up or from −8 down.
The nature of test [8]: basal RPMI8226 mitochondrial membrane potential changes, profiling panel, cell-based, JC-1 fluorescence, 24 h, 100 nL compound (AID 1169). The conditions noted are these: RPMI8226 myeloma, JC-1 mitochondrial potential fluorescence, higher = more signal.
The nature of test [9]: basal MM1S mitochondrial membrane potential changes, profiling panel, cell-based, JC-1 fluorescence, 24 h, 100 nL compound (AID 1170). The conditions noted are these: higher = more signal.
Test [10] can be described thus: A549 lung cancer cell viability effects, profiling panel, resazurin fluorescence, 24 h, PK04 Diversity Set (AID 1171). The conditions noted are these: higher = more signal, called active from +8 up or from −8 down. A general note: The colour change of resazurin is a common sign of viable cells or microbes.

Active and inactive are the calls of the source.
Note: test concentration not given here.

As for `C=CC[C@@H]1C=C[C@H](ON=C2c3cc(OC)ccc3O[C@H](c3cccc(OC)c3)[C@H]2O)[C@@H](CO)O1`, the z-score in test [1] was 0.27; in test [2] it was -0.855; in test [3], 0.925; in test [4], 0.334; in [5], -0.0859; in [6], -1.45. For the same compound, the z-score in test [7] was 0.704 (inactive); in test [8] it was -0.148; in [9] it was -1.12; in test [10] it was -1.25 (inactive).

On to `COCCCNC(=O)[C@@]1(Sc2ccc(C)cc2)CC(=O)N(Cc2ccccc2)[C@@H]1c1ccc(CO)cc1I`, for which the z-score in test [1] is 1.17; in test [2], 0.422; in test [3] it was 0.264; in [4] it was -2.37; in test [5], -1.94; in [6], 0.735. Further, the z-score in test [7] was -0.253 (inactive); in test [8], -0.617; in test [9], -1.47; in [10] it was 0.491 (inactive).

As to `C[C@@H]1CC[C@H]2C(=O)O[C@H](COc3ccc(C(C)(C)C)cc3)CN2[C@H]1c1ccc(Br)cc1`, the z-score was 1.29 in test [1]; 0.0543 in test [2]; 0.0624 in [3]; -0.232 in test [4]; -0.0964 in test [5]; -1.12 in test [6]. The z-score in test [7] was -0.204 (inactive); in test [8], -0.132; in test [9] it was 0.621; in [10] it was 1.19 (inactive).

Turning to `COC(=O)CC=C[C@@H](C)[C@@H](C=NO[C@@H](C)c1cc(-c2c(C)cc(C)cc2C)no1)OC`, the z-score is -0.542 in test [1]; 1.05 in [2]; -0.618 in test [3]; 0.0635 in test [4]; -0.466 in test [5]; -1.13 in test [6]. Besides, the z-score was -0.613 (inactive) in test [7], -0.549 in [8], -1.19 in test [9] and 0.16 (inactive) in test [10].

As to `O=C(NN=C1C[C@@H](O)[C@@H](O)[C@@H]2[C@@H]3C(=O)N(c4ccc(F)cc4F)C(=O)[C@@H]3CC[C@@H]12)OCc1ccccc1`, the z-score in [1] is 0.166; in test [2] it was -0.902; in test [3], -0.903; in test [4] it was 0.655; in test [5], -0.768; in test [6], -0.121. Besides, the z-score in test [7] is 1.2 (inactive); in [8] it was -0.353; in test [9] it was -0.0309; in [10], -0.0526 (inactive).

Turning to `CCOC(=O)NN=C1C[C@@H](O)[C@@H](O)[C@@H]2[C@@H]3C(=O)N(CC)C(=O)[C@@H]3CC[C@@H]12`, the z-score is 0.296 in [1]; -0.538 in [2]; 0.322 in test [3]; 0.0379 in [4]; 0.288 in test [5]; -0.495 in [6]. Further, the z-score in test [7] is -0.852 (inactive); in test [8], -0.151; in test [9], -0.662; in test [10], 0.45 (inactive).

Turning to `CC(CCN1CCc2nc(-c3ccccc3)c(-c3ccccc3)cc2C1)=NOC(C)CN1CCCCc2nc(C)c(C)cc21` (stereo not given), the z-score in [1] is 0.646; in test [2] it was 0.659; in [3], 0.797; in [4] it was -1.82; in [5] it was -0.19; in test [6], 4.98. In addition, the z-score in [7] was -1.28 (inactive); in [8] it was 0.303; in [9] it was 0.108; in test [10] it was 0.935 (inactive).

Regarding `CC=CC1=C(CO)[C@H](O)[C@H]2O[C@H]2[C@H]1O`, the z-score in test [1] is -0.286; in test [2], 0.292; in [3], -0.408; in [4] it was 0.0314; in [5], -0.054; in test [6], -0.722. For the same compound, the z-score in [7] was 0.382 (inactive); in [8], 0.635; in [9], 0.677; in [10], -0.482 (inactive).

`CCN1C(=O)[C@H]2[C@H]3[C@H](O)[C@H](O)CC(=NOC(C)CN4CCCCc5nc(C)c(C)cc54)[C@@H]3CC[C@H]2C1=O` (stereo not given in full): the z-score was -0.421 in [1]; 0.111 in [2]; 0.503 in test [3]; 0.0768 in [4]; 0.173 in [5]; -0.214 in test [6]. The z-score was -1.21 (inactive) in test [7], -0.232 in [8], -0.0499 in [9] and -0.378 (inactive) in [10].

Turning to `COCCNC(=O)OCC1CCCC2(CC(OC(=O)NCCc3ccc(F)cc3)CC(CCC(=O)N[C@@H](C)C(=O)OC)O2)O1` (stereo not given in full), the z-score in test [1] was 1.26; in test [2] it was -0.144; in test [3], 0.0479; in [4] it was -0.491; in test [5], 0.253; in test [6] it was -0.198. The z-score was 0.836 (inactive) in test [7], -0.156 in [8], -1 in test [9] and 1.06 (inactive) in [10].

In the case of `CC1CC/C=C\[C@H]2OC34C=CCN(C(C)C)C(=O)[C@H]3N(CCCO)C(=O)[C@@H]4C2C(=O)O1` (stereo not given in full), the z-score is -0.478 in [1]; -0.156 in test [2]; -0.381 in test [3]; -0.929 in test [4]; 0.449 in test [5]; 0.486 in [6]. For the same compound, the z-score in test [7] was 0.51 (inactive); in [8], -0.0642; in test [9], 0.687; in test [10], 0.385 (inactive).

As to `CC(C)C[C@@H]1NC(=O)[C@H]2C[C@@H](C(=O)NCCCCCCN(C)C)[C@@H](c3cccc(OCCO)c3)N2C1=O`, the z-score is -1.26 in [1]; 0.88 in [2]; -0.278 in [3]; 0.303 in [4]; 0.651 in [5]; -1.09 in test [6]. In addition, the z-score in test [7] was -0.481 (inactive); in test [8], -0.0673; in test [9] it was -0.0169; in [10], -0.21 (inactive).

Consider `COC(=O)[C@H](C)NC(=O)[C@@H](C)CO`, for which the z-score in test [1] was -0.562; in [2] it was 0.945; in test [3], -0.524; in [4] it was 0.363; in test [5], -1.21; in test [6] it was -0.355. The z-score was -0.0968 (inactive) in test [7], -0.04 in [8], 0.384 in test [9] and -0.939 (inactive) in test [10].

As to `COCC(=C=CC[C@@H](O)c1ccccc1OCCO)CCO`, the z-score in [1] is 1.31; in test [2], 0.177; in test [3] it was 0.792; in test [4], 0.699; in [5], 0.551; in [6], 0.429. Also, the z-score in test [7] was 0.432 (inactive); in test [8] it was -0.631; in [9] it was 0.918; in [10] it was 0.675 (inactive).

Consider `O=C1[C@H]2[C@H]3[C@H](O)[C@H](O)CC(=NO[C@@H]4O[C@H](CO)[C@@H](O)[C@H](O)[C@H]4O)[C@@H]3CC[C@H]2C(=O)N1Cc1ccc2c(c1)OCO2`, for which the z-score was -0.575 in [1]; 1.13 in test [2]; -0.874 in test [3]; -0.778 in [4]; -1.06 in test [5]; 0.221 in test [6]. Also, the z-score is -1.34 (inactive) in test [7], -0.981 in test [8], 0.386 in test [9] and 0.159 (inactive) in test [10].

Consider `COc1ccc(COC(=O)NN=C2C[C@@H](O)[C@@H](O)[C@@H]3[C@@H]4C(=O)N(c5ccc(F)cc5F)C(=O)[C@@H]4CC[C@@H]23)cc1`, for which the z-score is -0.102 in test [1]; 0.257 in [2]; -0.987 in test [3]; -0.738 in test [4]; -0.952 in [5]; 0.556 in test [6]. Besides, the z-score was 0.301 (inactive) in [7], -0.195 in [8], 0.627 in test [9] and 0.909 (inactive) in test [10].

These data come from PubChem BioAssay.
